For some assays here: Potency and affinity values are given separately.
What was measured:
Set-up in all cases: scale not given: direction of the effect not stated beside the values
[1] = biological target: Protein translocase subunit SecA (Escherichia coli (strain K12)) (UniProt P10408); experiment: Assay to Identify E. coli SecA ATPase Inhibitors; type: functional; settings: 30 µM
[2] = biological target: T1, Ubiquitin-activating enzyme e1, putative (Leishmania donovani (strain BPK282A1)) (UniProt E9BSI1); experiment: Leishmania donovani Ubiquitin Activating Enzyme (LdE1); type: functional; settings: 30 µM
T1 sequence (whole entry): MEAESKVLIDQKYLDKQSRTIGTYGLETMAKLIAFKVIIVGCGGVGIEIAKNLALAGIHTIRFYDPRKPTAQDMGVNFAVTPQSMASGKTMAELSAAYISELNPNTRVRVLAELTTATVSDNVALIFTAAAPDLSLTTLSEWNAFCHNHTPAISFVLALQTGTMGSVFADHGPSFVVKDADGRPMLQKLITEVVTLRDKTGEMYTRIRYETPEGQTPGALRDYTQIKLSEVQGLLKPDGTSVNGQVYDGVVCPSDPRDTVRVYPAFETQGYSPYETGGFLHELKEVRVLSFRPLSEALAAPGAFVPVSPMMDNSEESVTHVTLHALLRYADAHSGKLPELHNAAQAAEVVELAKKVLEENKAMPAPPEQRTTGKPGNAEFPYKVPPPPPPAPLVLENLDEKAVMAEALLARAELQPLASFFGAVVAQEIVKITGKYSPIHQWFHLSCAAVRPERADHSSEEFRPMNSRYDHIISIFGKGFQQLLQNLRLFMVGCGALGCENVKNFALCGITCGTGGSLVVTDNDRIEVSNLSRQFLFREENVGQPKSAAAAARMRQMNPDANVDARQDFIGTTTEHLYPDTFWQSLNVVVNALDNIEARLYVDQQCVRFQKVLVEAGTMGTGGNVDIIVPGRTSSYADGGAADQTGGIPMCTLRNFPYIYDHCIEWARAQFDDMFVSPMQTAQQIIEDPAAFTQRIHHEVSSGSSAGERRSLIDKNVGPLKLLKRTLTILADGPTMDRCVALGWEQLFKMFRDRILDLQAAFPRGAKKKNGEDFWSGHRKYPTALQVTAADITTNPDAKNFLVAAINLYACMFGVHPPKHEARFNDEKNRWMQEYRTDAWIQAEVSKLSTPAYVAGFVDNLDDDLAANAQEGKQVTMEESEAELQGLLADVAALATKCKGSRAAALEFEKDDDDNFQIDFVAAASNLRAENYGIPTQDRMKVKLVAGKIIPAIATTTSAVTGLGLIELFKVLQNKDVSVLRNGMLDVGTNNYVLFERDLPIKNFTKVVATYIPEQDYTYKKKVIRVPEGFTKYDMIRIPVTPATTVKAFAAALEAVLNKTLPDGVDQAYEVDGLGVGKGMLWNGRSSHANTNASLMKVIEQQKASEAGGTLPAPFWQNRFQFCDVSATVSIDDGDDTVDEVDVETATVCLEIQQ

[3] = biological target: AMP-activated protein kinase, AMPK (Homo sapiens) (UniProt P54646+O43741+P54619+Q9UGJ0+Q9Y478+Q13131+Q9UGI9); experiment: AMP-dependent Kinase enzyme assay. An in vitro enzyme assay that detects ADP turnover that is directly proportional to AMPK activity. This uses naive AMPK that is activated during the assay with MK-8722; type: functional; settings: 30 µM
[4] = biological target: Sialic acid-binding Ig-like lectin 9 (Homo sapiens) (UniProt Q9Y336); experiment: Hs-Siglec9 ALPHAscreen SOP 20170721; settings: 10 µM
Chain of Sialic acid-binding Ig-like lectin 9 (Homo sapiens) (Q9Y336 whole entry): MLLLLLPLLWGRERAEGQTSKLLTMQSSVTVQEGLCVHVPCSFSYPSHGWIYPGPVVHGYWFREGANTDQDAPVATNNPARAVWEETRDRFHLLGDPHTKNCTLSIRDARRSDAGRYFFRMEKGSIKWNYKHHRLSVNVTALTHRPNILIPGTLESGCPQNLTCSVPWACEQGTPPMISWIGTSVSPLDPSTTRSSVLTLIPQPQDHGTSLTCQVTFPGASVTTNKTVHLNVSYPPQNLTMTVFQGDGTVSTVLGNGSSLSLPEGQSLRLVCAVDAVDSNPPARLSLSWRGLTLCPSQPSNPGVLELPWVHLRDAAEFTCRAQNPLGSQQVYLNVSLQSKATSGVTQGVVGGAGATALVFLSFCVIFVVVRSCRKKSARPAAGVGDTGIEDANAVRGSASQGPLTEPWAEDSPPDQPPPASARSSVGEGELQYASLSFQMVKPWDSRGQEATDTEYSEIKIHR

[5] = system: Trypanosoma cruzi; experiment: Trypanosoma cruzi phosphomannomutase and mannose-1-phosphate guanylyltransferase assay; type: functional; settings: 10 µM
[6] = biological target: T2, Arginase-2, mitochondrial (Homo sapiens) (UniProt P78540); experiment: in vitro enzyme assay to detect the production of urea directly proportional to the activity of Arginase II; type: functional; settings: 33.3 µM; also: in the data most compounds retested in dose-response had high values
T2 sequence (whole entry): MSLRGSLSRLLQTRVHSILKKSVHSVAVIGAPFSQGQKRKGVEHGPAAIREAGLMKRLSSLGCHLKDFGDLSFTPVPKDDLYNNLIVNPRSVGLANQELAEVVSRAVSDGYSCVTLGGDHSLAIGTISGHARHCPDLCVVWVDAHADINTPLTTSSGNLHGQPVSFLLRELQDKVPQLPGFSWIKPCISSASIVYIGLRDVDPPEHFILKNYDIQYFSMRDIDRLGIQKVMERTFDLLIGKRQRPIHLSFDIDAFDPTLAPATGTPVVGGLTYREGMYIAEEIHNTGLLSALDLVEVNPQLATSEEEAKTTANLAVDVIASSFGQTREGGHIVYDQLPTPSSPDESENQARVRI

[7] = biological target: T3, Proteasome subunit beta (Trypanosoma cruzi) (UniProt O96673); experiment: Trypanosoma cruzi proteasome chymotrypsin-like activity (TcProtChymo) assay.; also: in the data most compounds retested in dose-response had high values; type: functional; settings: 9.37 µM
T3 sequence (whole entry): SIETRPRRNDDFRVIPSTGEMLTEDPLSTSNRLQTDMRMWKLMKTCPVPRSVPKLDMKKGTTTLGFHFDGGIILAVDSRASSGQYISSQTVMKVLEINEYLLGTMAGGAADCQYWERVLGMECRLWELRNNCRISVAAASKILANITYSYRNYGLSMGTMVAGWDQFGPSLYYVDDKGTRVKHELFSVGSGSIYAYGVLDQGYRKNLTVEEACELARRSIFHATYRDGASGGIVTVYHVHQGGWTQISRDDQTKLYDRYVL

[8] = species: Homo sapiens; experiment: To identify inhibition of the IFN signalling (Jak-Stat) pathway via expression of an eGFP reporter gene under the control of an IFN-stimulated response element (ISRE) containing MxA promoter.; type: functional; settings: 30 µM
[9] = biological target: T4, Tyrosyl-tRNA synthetase, putative (Trypanosoma cruzi (strain CL Brener)) (UniProt Q4DSP6); experiment: Trypanosoma cruzi tyrosyl tRNA synthetase (TcYRS) _High Tyrosine SOP; type: functional; settings: 30 µM; also: in the data most compounds retested in dose-response had high values
T4 sequence (whole entry): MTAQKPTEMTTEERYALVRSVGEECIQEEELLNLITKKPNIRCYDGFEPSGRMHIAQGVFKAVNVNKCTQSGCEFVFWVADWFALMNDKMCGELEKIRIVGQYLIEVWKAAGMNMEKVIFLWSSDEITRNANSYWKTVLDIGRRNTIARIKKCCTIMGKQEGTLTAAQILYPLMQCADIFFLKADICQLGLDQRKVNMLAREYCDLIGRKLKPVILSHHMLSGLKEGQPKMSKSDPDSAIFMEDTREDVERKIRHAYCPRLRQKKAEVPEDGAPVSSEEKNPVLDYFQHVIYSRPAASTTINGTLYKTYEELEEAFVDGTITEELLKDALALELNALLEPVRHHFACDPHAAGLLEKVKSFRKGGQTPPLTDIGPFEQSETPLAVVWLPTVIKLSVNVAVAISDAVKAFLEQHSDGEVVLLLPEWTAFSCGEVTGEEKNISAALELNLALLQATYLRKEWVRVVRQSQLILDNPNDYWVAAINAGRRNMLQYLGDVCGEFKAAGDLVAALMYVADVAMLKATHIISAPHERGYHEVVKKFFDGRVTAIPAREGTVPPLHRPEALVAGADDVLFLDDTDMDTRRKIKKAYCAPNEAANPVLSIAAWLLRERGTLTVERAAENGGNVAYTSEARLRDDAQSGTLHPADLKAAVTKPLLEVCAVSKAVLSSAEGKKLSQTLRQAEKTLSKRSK

[10] = biological target: T4, Tyrosyl-tRNA synthetase, putative (Trypanosoma cruzi (strain CL Brener)); experiment: Trypanosoma cruzi tyrosyl tRNA synthetase (TcYRS) SOP; type: functional; settings: 30 µM
[11] = biological target: Chromo domain-containing protein 1 (Saccharomyces cerevisiae (strain ATCC 204508 / S288c) (Baker's yeast)) (UniProt P32657); experiment: ScCHD-1 Enzyme Inhibition Assay; type: functional; settings: 30 µM; also: in the data most compounds retested in dose-response had high values
Chain of Chromo domain-containing protein 1 (Saccharomyces cerevisiae (strain ATCC 204508 / S288c) (Baker's yeast)) (P32657 whole entry, the tested form may be a part): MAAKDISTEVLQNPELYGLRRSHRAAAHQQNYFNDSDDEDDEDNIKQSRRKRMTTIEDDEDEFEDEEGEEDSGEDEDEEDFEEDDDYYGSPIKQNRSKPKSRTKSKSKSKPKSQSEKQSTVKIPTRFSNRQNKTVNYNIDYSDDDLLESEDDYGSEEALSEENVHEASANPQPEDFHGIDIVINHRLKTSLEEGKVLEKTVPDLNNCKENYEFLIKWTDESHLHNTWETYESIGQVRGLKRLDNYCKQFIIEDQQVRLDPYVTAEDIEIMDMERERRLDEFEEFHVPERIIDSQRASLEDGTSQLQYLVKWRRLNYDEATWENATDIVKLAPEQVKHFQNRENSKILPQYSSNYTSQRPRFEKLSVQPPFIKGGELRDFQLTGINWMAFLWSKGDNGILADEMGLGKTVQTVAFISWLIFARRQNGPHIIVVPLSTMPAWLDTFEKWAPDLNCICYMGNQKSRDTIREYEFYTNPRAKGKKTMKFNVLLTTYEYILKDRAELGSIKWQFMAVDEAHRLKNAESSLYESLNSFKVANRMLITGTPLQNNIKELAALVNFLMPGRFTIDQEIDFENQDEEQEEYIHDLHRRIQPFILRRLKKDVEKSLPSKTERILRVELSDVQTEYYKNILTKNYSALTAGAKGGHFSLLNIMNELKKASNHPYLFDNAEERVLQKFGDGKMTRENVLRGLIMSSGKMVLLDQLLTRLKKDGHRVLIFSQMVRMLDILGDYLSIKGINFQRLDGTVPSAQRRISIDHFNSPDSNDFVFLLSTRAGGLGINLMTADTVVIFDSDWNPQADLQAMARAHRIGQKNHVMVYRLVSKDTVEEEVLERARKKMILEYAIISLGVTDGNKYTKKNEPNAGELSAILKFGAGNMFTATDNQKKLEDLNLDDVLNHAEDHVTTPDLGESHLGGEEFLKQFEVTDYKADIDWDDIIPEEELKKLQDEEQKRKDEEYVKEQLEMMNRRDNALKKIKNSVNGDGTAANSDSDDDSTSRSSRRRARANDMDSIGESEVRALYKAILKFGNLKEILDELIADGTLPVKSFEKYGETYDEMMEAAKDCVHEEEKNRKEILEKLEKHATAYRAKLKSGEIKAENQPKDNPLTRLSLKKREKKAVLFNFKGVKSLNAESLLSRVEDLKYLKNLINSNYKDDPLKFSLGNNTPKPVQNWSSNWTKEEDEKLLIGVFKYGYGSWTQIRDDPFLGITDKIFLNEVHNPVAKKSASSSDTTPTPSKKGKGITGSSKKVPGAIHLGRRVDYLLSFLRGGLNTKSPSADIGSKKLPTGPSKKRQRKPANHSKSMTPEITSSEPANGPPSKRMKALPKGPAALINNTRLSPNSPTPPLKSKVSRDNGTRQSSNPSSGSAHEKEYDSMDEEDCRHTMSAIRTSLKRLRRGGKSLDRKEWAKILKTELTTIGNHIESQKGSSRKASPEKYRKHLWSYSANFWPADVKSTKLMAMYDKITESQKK

Chain of Protein translocase subunit SecA (Escherichia coli (strain K12)) (P10408 whole entry): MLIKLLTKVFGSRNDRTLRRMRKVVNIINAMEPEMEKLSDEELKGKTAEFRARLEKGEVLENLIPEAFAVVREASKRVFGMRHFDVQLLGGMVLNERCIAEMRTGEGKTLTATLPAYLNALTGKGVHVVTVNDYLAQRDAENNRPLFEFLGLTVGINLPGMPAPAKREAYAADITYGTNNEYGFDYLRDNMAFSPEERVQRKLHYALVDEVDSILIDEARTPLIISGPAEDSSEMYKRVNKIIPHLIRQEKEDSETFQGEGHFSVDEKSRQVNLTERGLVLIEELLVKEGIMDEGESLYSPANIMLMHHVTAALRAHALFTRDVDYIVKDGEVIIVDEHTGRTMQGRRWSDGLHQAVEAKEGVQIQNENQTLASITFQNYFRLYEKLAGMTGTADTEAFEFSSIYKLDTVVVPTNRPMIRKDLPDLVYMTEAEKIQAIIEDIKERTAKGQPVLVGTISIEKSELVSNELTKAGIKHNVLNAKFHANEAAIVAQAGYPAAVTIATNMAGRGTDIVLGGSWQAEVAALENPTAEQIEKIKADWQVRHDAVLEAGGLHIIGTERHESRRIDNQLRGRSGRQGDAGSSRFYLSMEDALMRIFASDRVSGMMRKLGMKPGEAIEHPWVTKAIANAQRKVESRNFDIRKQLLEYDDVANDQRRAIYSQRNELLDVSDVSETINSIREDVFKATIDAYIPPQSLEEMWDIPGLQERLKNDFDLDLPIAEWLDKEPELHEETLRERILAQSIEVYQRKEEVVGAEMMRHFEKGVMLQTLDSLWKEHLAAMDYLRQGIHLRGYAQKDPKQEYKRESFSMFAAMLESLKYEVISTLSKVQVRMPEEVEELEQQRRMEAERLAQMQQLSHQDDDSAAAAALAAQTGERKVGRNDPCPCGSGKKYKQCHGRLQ

| Structure (SMILES) | Percent Effect [1] [%] | Percent Effect [2] [%] | Percent Effect [3] [%] | Percent Effect [4] [%] | Percent Effect [5] [%] | Percent Effect [6] [%] | Percent Effect [7] [%] | Percent Effect [8] [%] | Percent Effect [9] [%] | Percent Effect [10] [%] | Percent Effect [11] [%] |
| --- | --- | --- | --- | --- | --- | --- | --- | --- | --- | --- | --- |
| CCc1cccc(NS(=O)(=O)c2cc3c(c(C(=O)O)c2)OCCO3)c1 | -5.6 | 1.27 | -5.84 | 0.409 | -1.33 | -0.645 | 20.9 | -2.39 | -7.29 | -7.59 | -30.6 |
| CCN(c1ccc(C(=O)N2CCCC(C)C2)cc1)S(=O)(=O)CC (stereo unspecified) | -1.59 | -4.17 | 8.62 | -2.11 | 0.0972 | -3.09 | 9.3 | 23.2 | -2.1 | -7.69 | 1.02 |
| O=C(Nc1cccc(Cl)c1)c1nn(C2CCS(=O)(=O)C2)c2c1CCCC2 (stereo unspecified) | -5 | -7.89 | 10.5 | 6.51 | -1.27 | -3.55 | 12.4 | -5.46 | -1.06 | 2.6 | -5.58 |
| CC(C)n1c(=O)nc2n1C(=O)N(c1ccccc1)C2 | -3.47 | 18.4 | -0.93 | -3.33 | 0.682 | -4.73 | 14.7 | -2.62 | 6.38 | 18.2 | -9.74 |
| Cc1noc(CCCC(=O)NC(C)c2cn(-c3ccccc3)nn2)n1 (stereo unspecified) | -1.64 | 0 | 3.68 | 6.5 | 6.58 | 1.15 | 6.35 | -19.3 | 2.45 | 4.88 | -6.39 |
| Cn1cc(CN2CC[C@@H]3O[C@H](C(=O)N4CCOCC4)C[C@@H]32)cn1 | 1.91 | -2.7 | 0.801 | -2.48 | -3.91 | 2.5 | -0.0845 | -20.5 | -46.5 | -3.66 | 4.62 |
| Cc1nc(CC(=O)N2CCC[C@H]2c2nc(C(C)C)no2)cs1 | -6.79 | -1.39 | 0.72 | -1.32 | 1.26 | 3.09 | 7.19 | -13.6 | 3.16 | 5.13 | -0.504 |
| O=C(Cc1ccc2c(c1)OCO2)N1CCCN(c2ccccc2)CC1 | -6.04 | 13.7 | 3.46 | 5.03 | 0.992 | -2 | 4.54 | 10.8 | 3.12 | 11.1 | -0.294 |
| CC(C)Cc1noc(CN2CCN(CCO)CC2)n1 | -0.954 | 10.5 | 1.51 | -0.0672 | -2.07 | 0.766 | 12 | 11.2 | 3.43 | 9.76 | -8.48 |
| Cc1nn(C)c(C)c1C1CCCN1Cc1nc(-c2ccco2)no1 (stereo unspecified) | -1.05 | 10.8 | -11.3 | 7.16 | 4.18 | -2.03 | 3.23 | 26.2 | 10.9 | 23.2 | -7.01 |
| COc1cc(C)c(C(C)NC(=O)Nc2nnc(C)s2)cc1OC (stereo unspecified) | -4.05 | 5.41 | -4.62 | 14.6 | 7.72 | 1.24 | 7.64 | 11.2 | 2.15 | 11.1 | -3.99 |
| Cc1n[nH]c(C)c1NC(=O)CN1CCc2c(nc(C3CC3)n2C)C1 | -1.39 | 20.8 | -6.42 | -4.94 | -9.36 | 0 | 10.6 | 37.3 | 3.88 | 2.44 | -7.54 |
| OCC1CCCN1c1cc(N2CCc3ccccc3C2)ncn1 (stereo unspecified) | -5.73 | 5.2 | -4.03 | -9.93 | 8.13 | -6.95 | 7.84 | -3.87 | 3.81 | 14.1 | -20.3 |
| CN1CCOC(CN(C(=O)Cc2ccccc2F)c2nccs2)C1 (stereo unspecified) | -1.47 | 0 | -3.71 | 11.3 | 8.82 | -2.03 | -0.539 | 1.86 | 1.98 | 6.1 | 5.97 |
| Cn1cc(CN2CC3(CCN(C(=O)c4cscn4)C3)C2)cn1 | -1.74 | 19.2 | -7.29 | 10.7 | 3.77 | -3.19 | 9.85 | 4.08 | 10.4 | 16.1 | -10.8 |
| CCc1nnc2n1CCN(Cc1csc(-c3cnn(C)c3)n1)C2 | -3.51 | 12.5 | -7.81 | 3.08 | -3.79 | -2.21 | 18.6 | -7.26 | 5.26 | 0 | 0.402 |
